Source: PubChem (NMMLSC)
Hits are enriched below; roughly 3.5% of the tested compounds scored in any of these assays.
BoNT-A LC inh2 = BoNT A light chain protease inhibition. multiplex microsphere protease substrate cleavage, flow cytometry. 360,000 compounds, 0.17% hits. inhibition, % at 10 µM
BoNT-F LC inh = inhibitors of Botulinum neurotoxin F light chain protease | Multiplex microsphere protease cleavage assay, flow cytometry | inhibition, % at 10 µM | 360,000 compounds, 0.22% hits; in the data active = inhibition above about 35%, passing the limit was not always enough; inconclusive = no clear call, values can overlap the other calls
Autofluor counter = flagged as autofluorescent in microsphere protease counterscreen; compound autofluorescence counterscreen, microsphere flow cytometry; active compounds read high; fluorescence intensity (no concentration beside the values); 360,000 compounds, 3.1% hits; AID 624483; in the data active = fluorescence intensity above about 16000; inconclusive = no clear call, values can overlap the other calls
Anthrax LF inh2 = anthrax lethal factor protease inhibition; P15917; multiplex microsphere protease cleavage assay, LF; inhibition, % at 10 µM; 360,000 compounds, 0.12% hits
Each line names hits and unclear results; the compound was inactive in the other large screens. Cut-off read from the data, not from the text of the source, unless noted: active = inhibition above about 30%; inconclusive = no clear call, values can overlap the other calls; inactive = below that.

COC(=O)C(NC(=O)C(C)Oc1ccccc1)C(C)C (stereo not drawn)	BoNT-A LC inh2 inconclusive, Autofluor counter 20348
CCCN1C(=O)C(=O)c2cc(Cl)ccc21	none
Cn1c(=O)oc2cc(S(=O)(=O)NCCN3CCCCCC3)ccc21	BoNT-A LC inh2 inconclusive, Autofluor counter 21921
COc1ccc(-c2noc(C3CCCN(S(=O)(=O)c4ccc(C)c(Cl)c4)C3)n2)cc1OC (stereo not drawn)	none
COc1cc(C(=O)NCCC(=O)NCCCN2CCCCC2)cc(OC)c1OC	Autofluor counter 25617
CCN(CC)CC(C)OC(=O)c1cc(OC)c(OC)c(OC)c1 (stereo not drawn)	BoNT-A LC inh2 inconclusive, Autofluor counter 19405
Cc1nnc(SCC(=O)N2c3ccccc3Sc3ccccc32)n1N	none
CN1C=Nc2c(ncn2C2CCC(CO)O2)C1O (stereo not drawn)	none
CC(OC(=O)Cc1ccc(Br)cc1)C(=O)NC1CCCCC1C (stereo not drawn)	none
COc1ccc(N2CCN(CCC(O)c3ccc4ccccc4c3)CC2)cc1 (stereo not drawn)	none
COC(=O)/C(=C(/F)Sc1cc(C)c(O)c(C)c1)C(F)(F)F	Autofluor counter 22354
Cc1cc(C)cc(-n2nnnc2-c2cn(C)nc2C(F)(F)F)c1	none
CC(=O)NCCCc1nc2ccccc2n1Cc1ccccc1C	BoNT-A LC inh2 inconclusive, Autofluor counter 24006
N#Cc1c2n(c3c(=O)n(Cc4ccccc4)cnc13)CCCC2	Autofluor counter 17920
N#CCC(=O)N/N=C/c1cc(Br)ccc1OCc1cccc2ccccc12	none
Cc1cc(C)c2nc(SCc3ccc([N+](=O)[O-])cc3)nc(C)c2c1	BoNT-A LC inh2 inconclusive, Autofluor counter 20592
CC(C)(C)c1ccc(S(=O)(=O)NCC(=O)N2CCN(Cc3ccccc3)CC2)cc1	none
COc1ccc2c(c1)C1=NN(/C(C)=C/C(C)=O)C(c3ccc(F)cc3)C1CC2 (stereo not drawn)	none
O=C(Nc1ccc(NC(=O)c2sc3ccccc3c2Cl)cc1Cl)c1ccco1	Autofluor counter 19130
Cn1c(=O)[nH]c2cc3ccccc3cc21	BoNT-A LC inh2 inconclusive, Autofluor counter 19393
C=CCN=C(NC#N)SCCc1ccccc1	Autofluor counter 20089
Cc1c(CN2CCC(CO)(CCOc3ccccc3)CC2)[nH]c2c(Cl)cccc12	none
Cc1[nH]nc2c1C(c1ccco1)C(C#N)=C(N)O2 (stereo not drawn)	none
Cc1ccc(C2CC(=O)Nc3sc(C(N)=O)c(N)c32)cc1 (stereo not drawn)	Autofluor counter 21762
Cc1ccc(S(=O)(=O)/N=C(/Nc2c(C)cccc2C)c2ccccc2)cc1	none
CC(=O)Nc1ccc(S(=O)(=O)N(C)CC(=O)N/N=C/c2ccncc2)cc1	none
COCCCNC(=O)COc1ccc2oc3c(c2c1)CCCC3	none
CN(CC(=O)Nc1ccccc1Cl)C(=O)COC(=O)C1CC1	Autofluor counter inconclusive
Cn1c(SCC(=O)NC2(C#N)CCCCC2)nnc1-c1cccnc1	none
CC1CCN(C(=S)c2ccc(O)cc2)CC1	Autofluor counter 22756
O=C(CCC1CCCCC1)Nc1ccccc1O	Autofluor counter 16345
CCC(C)NC(=O)C1c2ccccc2C(=O)N1Cc1ccc(F)cc1 (stereo not drawn)	none
COc1ccccc1CCC(=O)OCC(=O)Nc1ccc(C(N)=O)cc1	none
Cc1ccc(NC(=O)CSc2nnc(-c3cnccn3)n2-c2ccccc2)cc1	BoNT-A LC inh2 inconclusive, Autofluor counter 16733
COc1ccc(NC2CCCN(C(=O)Cn3ccc(C)n3)C2)cc1OC (stereo not drawn)	none
CCCCOC(=O)C1=C(C)Nc2ncnn2C1c1ccc(OCC)c(OC)c1 (stereo not drawn)	Autofluor counter 19529
CCOCCCNS(=O)(=O)c1ccc2c(c1)oc(=O)n2CC(=O)OCC	Autofluor counter 23318
O=C(CSc1nnc(-c2cccs2)n1-c1cccc(Cl)c1)c1cccc2c1OCCO2	none
O=C(Nc1ccc2c(c1)OCO2)c1cnc2n(c1=O)CCS2	Autofluor counter 22821
CC(C)(C)OC(=O)N1CCC[C@H]1c1nnc(SCc2cccc(Cl)c2)o1	BoNT-A LC inh2 inconclusive, BoNT-F LC inh inconclusive
O=C(Nc1cccnc1)c1c(F)cccc1F	BoNT-A LC inh2 inconclusive, Autofluor counter 16636
CCCCC1CC1C(=O)Nc1ccc(OC)c(OC)c1 (stereo not drawn)	Autofluor counter 16567
COc1cc(C(=O)NCC2(c3ccccc3)CCCC2)cc(OC)c1OC	none
Nc1nonc1C(=O)NCCN=Cc1ccccc1O	none
Cc1ccc2[nH]cc(C(=O)CN3CCN(c4ccccc4F)CC3)c2c1	Autofluor counter 19645
CCCCc1[nH]c(=O)c(C#N)c2c1CSC(C)(C)C2	Autofluor counter 22475
O=C(NC1CCCC1)C(c1ccccn1)N(C(=O)c1csnn1)C1CCCCC1 (stereo not drawn)	none
CCCCOC(=O)c1cc(=O)[nH]c2ccccc12	Autofluor counter 22271
O=C(Nc1ccc(F)c(Cl)c1)Nc1ccc(Cl)cn1	none
COc1ccccc1C(=O)NC(=S)/C=C1/N(C)c2ccccc2C1(C)C	BoNT-A LC inh2 49.2
COc1ccc(-c2nnc(SCc3c(C)noc3C)n2N)cc1OC	Autofluor counter 19531
Cc1c(C(=O)O)oc2ccc(S(=O)(=O)N3CCCC3)cc12	none
Cc1ccc(C)c(N2CCN(C(=O)c3ccc(CS(=O)(=O)c4ccccc4C)o3)CC2)c1	none
CCOC(=O)c1c(C)[nH]c(C)c1C(=O)COC(=O)c1nn(CC)c(=O)c2ccccc12	none
CCC1C(=O)N(c2nc(C)cc(C)n2)N=C1C (stereo not drawn)	Autofluor counter 19066
CC(C)(C)NC(=O)c1ccc2c(c1)N(CC(=O)N1CCCCC1)C(=O)C(C)(C)O2	none
O=C(c1ccco1)c1cc2c(ccc3ccccc32)oc1=O	Autofluor counter 22410
CC(C)(C)Cc1c(-c2ccc(F)cc2)nc2ccc(Cl)cn12	none
CCCCn1nnc(NC(=O)CCC)n1	Autofluor counter 19212
CCOC(=O)C1C(=O)NC(SCC(N)=O)=C(C#N)C1c1ccccc1OCC (stereo not drawn)	none
CC(C)(Oc1ccc(Cl)cc1)C(=O)OCC(=O)Nc1ncc(Cl)cc1Cl	Autofluor counter 22776
CCN(CC)c1ccc(C=N/C(C#N)=C(\N)C#N)cc1	Autofluor counter 17577
Cc1oc(-c2ccccc2Cl)nc1CSCC(=O)NC1CCCC1	none
O=C(CSc1nnc(-c2ccco2)n1CC1CCCO1)N1CCCCC1 (stereo not drawn)	Autofluor counter 21580
O=C(CCCCCn1c(=S)[nH]c2ccc(N3CCOCC3)cc2c1=O)NCc1ccc(Cl)cc1	none
Cc1nc2ccc(C(=O)OCC(=O)N(C)c3ccccc3)cc2nc1C	none
Cc1ccc(C(=O)Nc2ccc(Cl)cc2C(=O)c2ccccc2)cc1	Autofluor counter 23597
O=C(CCS(=O)(=O)Cc1ccccc1)N1CCc2ccccc2C1	Autofluor counter 21963
Cc1ccc(S(=O)(=O)N2CC(=O)Nc3ccccc32)cc1	none
CCOc1ccc(OCC)c(NC(=O)CSc2nc3ccccc3c(=O)n2C)c1	Autofluor counter 22042
COc1cccc(NC(=O)NC2CCN(Cc3nnnn3Cc3ccc(F)cc3)CC2)c1	none
